Source: PubChem BioAssay (National Center for Advancing Translational Sciences (NCATS))
SARS PLP yeast – inhibitors of SARS-CoV papain-like protease in yeast; S. cerevisiae expressing SARS-CoV PLpro, growth rescue; Potency, µM (top dose mostly 32.9 µM), usual class: activators; 330,000 tested, 0.19% active; AID 485353; calls by dose curve; note: nearly all actives have a fitted effect of over 55% in size
HCMV inh – blocks human cytomegalovirus replication. HFF cells, HCMV-luciferase reporter, 72 h; active compounds read low. activity change, negative = inhibition, % at 57.5 µM. 410,000 tested, 4.5% active. AID 1259415; in the data active = activity change below about -60%; inconclusive = no clear call, values can overlap the other calls; inactive = above about -39%
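Human foreskin fibroblasts infected with luciferase-reporter HCMV at MOI 1 PFU/cell, compounds at two doses. Luciferase measured 72 h post infection; normalized to buffer-only basal and Salinomycin (10uM) controls.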
Marburg entry inh – Marburg virus entry inhibition. Marburg virus pseudotyped entry inhibition, cell reporter. Potency, µM (highest dose often 37.8 µM), most hits filed as inhibitors. 300,000 tested, 1.8% active. AID 540276; calls by dose curve; tested in HEK293 cells
FMDV antiviral – antivirals against foot and mouth disease virus. Potency, µM (top dose mostly 57.9 µM), hits mostly inhibitors. 410,000 tested, 1.2% active. FMDV antiviral cell-based qHTS; calls by dose curve; tested in HEK293T cells; note: read-out not given here; nearly all actives have a fitted effect of over 45% in size
Lassa entry inh – blocks Lassa virus binding to or entry into cells | Lassa virus pseudotype entry inhibition, cell reporter | Potency, µM (titrated, usually from 37.9 µM), usual class: inhibitors | 300,000 tested, 1.2% active | AID 540256; calls by dose curve; tested in HEK293 cells; note: nearly all actives have a fitted effect of over 50% in size
HCV inh – inhibitors of hepatitis C virus infection. Potency, µM (titrated, usually from 41.8 µM), actives largely listed as inhibitors. Huh7.5.1 HCVcc-Cre infection, luciferase reporter, 44 h. AID 651820. 340,000 tested, 3.4% active; active = well fitted inhibition curve with a large enough effect; inconclusive = small, poorly fitted or top-dose-only effect, or another doubt; inactive = no such curve, though single readings can be large or run the other way
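Infectious HCVcc-Cre (~0.5 moi) was added to cells just after compound, with cells seeded 4 h earlier at 1,000 per well. Luciferase activity after 44 h culture reported infection; substrate was incubated 15 min at room temperature before reading.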
Each line names hits and unclear results; the compound was inactive in the other large screens. Compounds with a hit are over-represented: about 8% of the library has one in this group of screens.

CC1=C(C(=O)OCc2ccc3c(c2)OCO3)C(c2ccccc2OCc2ccccc2)NC(=O)N1 (stereo unspecified)	Marburg entry inh inconclusive, HCV inh 10µM (no result: FMDV antiviral)
CCOC(=O)C(Cc1ccccc1)(Nc1ccc(OC)cc1)C(O)c1ccc([N+](=O)[O-])cc1 (stereo unspecified)	none (no result: SARS PLP yeast, Marburg entry inh, FMDV antiviral, Lassa entry inh, HCV inh)
Cc1cccc(CNC(=O)c2cnn(-c3nccc(-c4ccccc4C(F)(F)F)n3)c2C)n1	none (no result: SARS PLP yeast, HCMV inh, Marburg entry inh, Lassa entry inh, HCV inh)
O=C(NCCc1ccccc1)c1cccc(NC(=O)C2CCC2)c1	Lassa entry inh inconclusive, HCV inh inconclusive (no result: SARS PLP yeast, Marburg entry inh)
COC(=O)[C@]1(C#N)[C@H](Cc2ccccc2)C(=O)N(Cc2ccc(Cl)cc2)[C@@H]1c1ccc(OC)cc1	none (no result: SARS PLP yeast, Marburg entry inh, FMDV antiviral, Lassa entry inh, HCV inh)
COc1ccc2nc(C)cc(NCCN3CCOCC3)c2c1	none
Cc1cc(C)c2nc(NNC(=O)c3ccc(S(=O)(=O)N4CCCC(C)C4)cc3)sc2c1 (stereo unspecified)	SARS PLP yeast inconclusive, HCMV inh -98, Marburg entry inh inconclusive, FMDV antiviral inconclusive, Lassa entry inh inconclusive, HCV inh 7.9µM
C[C@H]1[C@@H](NS(=O)(=O)c2ccc(C#N)cc2)CC[C@@]23CCCN2C(=O)CCC[C@@H]13	none (no result: SARS PLP yeast, Marburg entry inh, FMDV antiviral, Lassa entry inh, HCV inh)
Cc1cc(NC(=O)c2ccc(F)cc2)n(-c2ccccn2)n1	Lassa entry inh inconclusive, HCV inh 8.9µM
O=C(Cc1ccc(Cl)cc1)Nc1ccccc1N1CCN(C(=O)c2ccccc2)CC1	HCMV inh inconclusive, FMDV antiviral 35µM, HCV inh inconclusive (no result: Marburg entry inh, Lassa entry inh)
O=c1c2cc([N+](=O)[O-])ccc2sn1-c1ccccc1	none (no result: SARS PLP yeast, Marburg entry inh, Lassa entry inh, HCV inh)
C=C(C(C)=O)C(O)C=Cc1ccco1 (stereo unspecified)	none (no result: SARS PLP yeast, HCMV inh, FMDV antiviral, Lassa entry inh, HCV inh)
CCOc1ccc2nc(N3C(=O)CNC3=S)sc2c1	HCMV inh -106.4, Marburg entry inh inconclusive, Lassa entry inh inconclusive
CC1S/C(=C(\C#N)C(=O)NCc2ccco2)N(c2ccc(F)cc2)C1=O (stereo unspecified)	HCMV inh -96.8, Lassa entry inh inconclusive
N#CC(c1cccc(Cl)c1)c1ccc2c(C(F)(F)F)cc(C(F)(F)F)nc2n1 (stereo unspecified)	HCMV inh -104, Marburg entry inh inconclusive, FMDV antiviral 5µM, Lassa entry inh 2.2µM, HCV inh 2.8µM (no result: SARS PLP yeast)
Oc1ccccc1-c1nc(NCCN2CCOCC2)c2ccccc2n1	FMDV antiviral inconclusive, HCV inh 7.1µM
CCOC(=O)c1cc(CC)sc1NC(=O)c1cc(OCC)c(OCC)c(OCC)c1	HCV inh 2.8µM
COc1cc(OC)c(NC(=O)Cn2cccc2)cc1Cl	Marburg entry inh inconclusive
Cc1c(C(=O)N(C)Cc2cscn2)sc2ncnc(NC[C@H]3CCc4ccccc4O3)c12	none (no result: SARS PLP yeast, HCMV inh, Marburg entry inh, Lassa entry inh, HCV inh)
CCCOc1cccc(C(=O)Nc2ccc3c(c2)OCCO3)c1	HCV inh inconclusive (no result: Marburg entry inh, Lassa entry inh)
Cc1ccc(Nc2nc3ccccc3c(=O)s2)cc1C	HCMV inh -73
COc1cccc(CNC(=O)CCC2CCCN(Cc3cc4ccccc4o3)C2)c1 (stereo unspecified)	HCMV inh inconclusive, Marburg entry inh inconclusive, HCV inh inconclusive
CCOC(=O)N1CCN(CC(O)COc2ccc(-c3ccccc3)cc2)CC1 (stereo unspecified)	FMDV antiviral inconclusive (no result: Marburg entry inh, Lassa entry inh)
COc1cc(NC(=O)C2CC(=O)N(Cc3ccco3)C2)c(OC)cc1Cl (stereo unspecified)	none (no result: Marburg entry inh, Lassa entry inh)
CCOC(=O)C1=CN(CCNC(=O)OC(C)(C)C)C(=O)NC1c1ccccc1 (stereo unspecified)	none (no result: SARS PLP yeast, HCMV inh, FMDV antiviral, Lassa entry inh, HCV inh)
CCC(CC)C(=O)Nc1ccc(Sc2ccc([N+](=O)[O-])cc2)cc1	HCMV inh -96.3, FMDV antiviral inconclusive, HCV inh inconclusive
O=C(c1cccnc1)C1CCCN(Cc2ccc3c(c2)CN(C(=O)c2cccs2)CCO3)C1 (stereo unspecified)	none (no result: SARS PLP yeast, HCMV inh, Marburg entry inh, Lassa entry inh, HCV inh)
COc1ccc(S(=O)(=O)N2C[C@@H](O)COC[C@@H]3O[C@H](CC(=O)NCCCN4CCOCC4)CC[C@H]32)cc1	HCMV inh -74 (no result: SARS PLP yeast, Marburg entry inh, Lassa entry inh, HCV inh)
Cc1ccc(S(=O)(=O)N(C)CCCC(=O)Nc2ccncc2)cc1	FMDV antiviral inconclusive, HCV inh 5.6µM (no result: Marburg entry inh, Lassa entry inh)
